Records with an inconclusive call do not appear. Unmarked numbers belong to inactive results. Activity calls are given as the source filed them. The call rests on the fitted dose curve; in most records, active means well fitted cell-killing curve with a large enough effect; inconclusive means small, poorly fitted or top-dose-only effect, or effect the other way; inactive means no such curve, though single readings can be large or run the other way.
Test: Quantitative High-Throughput drug screen in 47 multiple myeloma cell lines against the NCATS MIPE library collection: OPM1_PLB cell viability assay (AID 1918989); further: nearly all actives have a fitted effect of over 40% in size
Details: CellTiter-Glo, 48 h; series mostly up to 45.8 µM; viability (% of control): at the top concentration
Excerpt: PI: Beverly A. Mock Ph.D.
Laboratory of Cancer Biology and Genetics,
Center for Cancer Research, National Cancer Institute,
National Institute of Health, Bethesda, Maryland
Drug resistance and disease progression are common in multiple myeloma (MM) patients, underscoring the need for new therapeutic combinations. […] We hypothesized that effective combinations would reduce MYC expression and enhance p16 activity. […] These preclinical data identify potentially useful drug combinations for evaluation in drug-resistant MM and reveal potential mechanisms of combined drug sensitivity.
Described herein is the primary MIPE qHTS used to cherrypick compounds. Validated compounds were then further tested for potential synergistic activiy.
[1] Peat TJ, Gaikwad SM, Dubois W, Gyabaah-Kessie N, Zhang S, Gorjifard S, Phyo Z, Andres M, Hughitt VK, Simpson RM, Miller MA, Girvin AT, Taylor A, Williams D, D'Antonio N, Zhang Y, Rajagopalan A, Flietner E, Wilson K, Zhang X, Shinn P, Klumpp-Thomas C, McKnight C, Itkin Z, Chen L, Kazandijian D, Zhang J, Michalowski AM, Simmons JK, Keats J, Thomas CJ, Mock BA. Drug combinations identified by high-throughput screening promote cell cycle transition and upregulate Smad pathways in myeloma. Cancer Lett. 2023 Aug 1;568:216284. doi: 10.1016/j.canlet.2023.216284. Epub 2023 Jun 24. PMID: 37356470; PMCID: PMC10408729.
SEQUENCE No. (e.g., 1, 2, 3, etc.); […] (e.g., Cells, Incubation, Reagent, etc.); VALUE and DESCRIPTION.
1; Cells; 5 uL; white, solid bottom 1536-well Greiner assay plate.
2; Compounds; 23 nL; Kalypsis pin tool (Wako USA) equipped with a 1536-well pin head to transfer to the assay plates.
3; Incubation; 48 hours; 37C incubation.
4; Reagent;5uL; CellTiter Glo (Promega).
5; Detector; 425V; Luminescence; Viewlux PerkinElmer.
NOTES (numbers refer to Sequence numbers above)
1. The cell-based screening methods employed in this study were like those previously published. Briefly, the corresponding myeloma cell lines were screened in 1,536-well plates with 500 cells, 5-uL per well for inhibition of cell viability (assessed by measuring ATP levels with CellTiterGlo).
2. NCATS MIPE 4.0 library of approved and investigational drugs were added using the Kalypsis pin tool. Wells treated with DMSO only for 100% viability and media only for 0% viability were used as controls.
3. The assay plates were covered and incubated for 48 hours in a 37C, 5% CO2 incubator with controlled humidity.
4. After 48 hours, CellTilter-GloTM luminescent substrate mix (Promega) reagent was added to the assay plate and plates we incubated for 5 min at room temperature.
5. Signal was measured as median relative luminescence units on a ViewLux (PerkinElmer) multiplate reader.
[1] Heske CM, Davis MI, Baumgart JT, Wilson K, Gormally MV, Chen L, Zhang X, Ceribelli M, Duveau DY, Guha R, Ferrer M, Arnaldez FI, Ji J, Tran HL, Zhang Y, Mendoza A, Helman LJ, Thomas CJ. Matrix Screen Identifies Synergistic Combination of PARP Inhibitors and Nicotinamide Phosphoribosyltransferase (NAMPT) Inhibitors in Ewing Sarcoma. Clin Cancer Res. 2017 Dec 1;23(23):7301-7311. doi: 10.1158/1078-0432.CCR-17-1121. Epub 2017 Sep 12. PMID: 28899971; PMCID: PMC6636827.
Potency means the concentration at half of the fitted maximal effect.

Structure (SMILES) | viability (% of control) | Potency
CCCCCN(C)CCC(O)(P(=O)(O)O)P(=O)(O)O | 105% | 
CC(C)OC(=O)CCCC=CC[C@@H]1[C@H](C=C[C@@H](O)COc2cccc(C(F)(F)F)c2)[C@H](O)C[C@@H]1O |  | 18.7 µM (active)
CCC(=O)NC[C@H](Cc1ccc(OCCc2nc(-c3ccccc3)oc2C)cc1)NC(C)=CC(=O)c1ccc(C(F)(F)F)cc1 | 137% | 
Cc1ccc(C(=O)Nc2cccc(C(F)(F)F)c2)cc1Nc1nc(-c2cccnc2)nc2c1cnn2C |  | 8.33 µM (active)
CCCCCCCCCCCC1=C(O)C(=O)C=C(O)C1=O |  | 3.72 µM (active)
O=C(NC1CCOCC1)c1ccc(-c2cc(-c3cn[nH]c3-c3ccccn3)ccn2)cc1 | 122% | 
O=C(Nc1cccc(Br)c1)c1cccc(S(=O)(=O)N2CCCCCC2)c1 |  | 18.7 µM (active)
CC(=Cc1ccccc1)C=C1SC(=S)N(CC(=O)O)C1=O | 150% | 
COc1ccc(Cc2ccc(NC(N)=O)cc2)cc1-c1cccc(Cl)c1 | 132% | 
COCCOC(=O)C1=C(C)NC2=C(C(=O)CC(c3ccccc3OC)C2)C1c1cccc(O)c1 (stereo not given) |  | 6.62 µM (active)
Cc1c(O)cccc1C(=O)N[C@@H](CSc1ccccc1)[C@H](O)CN1C[C@H]2CCCC[C@@H]2C[C@@H]1C(=O)NC(C)(C)C |  | 18.7 µM (active)
O=C(CCCCCCC(=O)Nc1ccccc1)NO |  | 1.32 µM (active)
O=c1ccn([C@@H]2O[C@H](CO)[C@H](O)[C@H]2O)c(=O)[nH]1 | 140% | 
CN(C)CCC=C1c2ccccc2COc2ccc(CC(=O)O)cc21 | 130% | 
NS(=O)(=O)c1cccc2c1C(=O)c1cccc(O)c1C2=O |  | 0.235 µM (active)
CC(=O)N(C)C1(c2ccccc2)CCN(CCC[C@]2(c3ccc(Cl)c(Cl)c3)CCCN(C(=O)c3ccccc3)C2)CC1 |  | 18.7 µM (active)
COc1ccc(C2CC(c3ccccc3)=NN2c2ccc(S(N)(=O)=O)cc2)cc1 (stereo not given) |  | 20.9 µM (active)
Cc1nc(N)sc1-c1ccnc(Nc2ccc(N3CCOCC3)cc2)n1 |  | 4.18 µM (active)
O=c1cc(-c2ccc(O)cc2)oc2cc(O)cc(O)c12 |  | 18.7 µM (active)
Cc1ccc([C@@H]2O[C@H](CO)[C@@H](O)[C@H](O)[C@@H]2O)cc1Cc1ccc(-c2ccc(F)cc2)s1 |  | 20.9 µM (active)

Structure (SMILES) | viability (% of control) | Potency
NC(=O)[C@@H](CCC(F)(F)F)N(Cc1ccc(-c2ncon2)cc1F)S(=O)(=O)c1ccc(Cl)cc1 |  | 20.9 µM (active)
COc1cccc(-c2cc(=O)c3ccccc3o2)c1N |  | 16.6 µM (active)
CC(C)C(=O)Oc1ccc(CO)cc1[C@H](CCN(C(C)C)C(C)C)c1ccccc1 | 88.6% | 
COc1ccc(-c2coc3cc(O)cc(O)c3c2=O)cc1 | 137% | 
CC1(C)Cc2c(sc(NC(=S)NC(=O)c3ccccc3)c2C(=O)O)CO1 | 119% | 
Cc1cnc(C(=O)O)c[n+]1[O-] | 131% | 
CCOC(=O)C1=C(N)Oc2ccc(Br)cc2C1C(C#N)C(=O)OCC (stereo not given) |  | 23.5 µM (active)
CO[C@H]1C(=O)[C@]2(C)[C@@H](OC)C[C@H]3OC[C@@]3(OC(C)=O)[C@H]2[C@H](OC(=O)c2ccccc2)[C@]2(O)C[C@H](OC(=O)[C@H](O)[C@@H](NC(=O)OC(C)(C)C)c3ccccc3)C(C)=C1C2(C)C | 48.8% | 
C[C@H](NC(=O)C(=O)Nc1ccccc1C(C)(C)C)C(=O)N[C@@H](CC(=O)O)C(=O)COc1c(F)c(F)cc(F)c1F | 117% | 
CC(C)(Cc1ccc2ccccc2c1)NC[C@@H](O)COc1cccc(Cl)c1C#N |  | 6.62 µM (active)
O=C(O)CCC1CCC(c2cc(F)ccc2F)(S(=O)(=O)c2ccc(Cl)cc2)CC1 (stereo not given) |  | 5.26 µM (active)
CC(C(=O)O)c1ccc(-c2ccccc2)c(F)c1 (stereo not given) | 120% | 
CC[C@@]1(O)C[C@H](O[C@H]2C[C@H](N(C)C)[C@H](O[C@H]3C[C@H](O)[C@H](O[C@H]4CCC(=O)[C@H](C)O4)[C@H](C)O3)[C@H](C)O2)c2c(cc3c(c2O)C(=O)c2c(O)cccc2C3=O)[C@@H]1C(=O)OC |  | 0.833 µM (active)
COc1ccc(C2Sc3ccccc3N(CCN(C)C)C(=O)C2OC(C)=O)cc1 (stereo not given) | 131% | 
Nc1ncnc2c1ncn2[C@@H]1O[C@@H](CO)[C@H](O)[C@H]1O | 124% | 
O=c1cc(-c2cccc3c2Sc2ccccc2S3)oc(N2CCOCC2)c1 |  | 26.4 µM (active)
CC(C)C(C)C=CC(C)C1CCC2C3=CC=C4CC(O)CCC4(C)C3CCC21C (stereo not given) | 139% | 
Clc1cc(Cl)cc(CNc2ncncc2-c2ccc3c(c2)OCO3)c1 |  | 20.9 µM (active)
O=C(CCN1CCN(C(=O)OCc2cc(Cl)cc(Cl)c2)CC1)c1ccc2[nH]c(=O)oc2c1 | 156% | 
OC[C@H]1O[C@@H](n2cnc3c2NC=NC[C@@H]3O)C[C@H]1O | 127% | 
